# Source: PubChem BioAssay (National Center for Advancing Translational Sciences (NCATS))
# USP1-UAF1 inh = blocks the human USP1/UAF1 deubiquitinase complex; O94782; recombinant USP1/UAF1, Ub-Rhodamine cleavage fluorescence; Potency, µM (top dose mostly 57.1 µM), for the others: at the highest dose activity change, negative = inhibition, most hits filed as inhibitors; 390,000 compounds, 0.23% hits; AID 743255; further: potency means the concentration at half of the fitted maximal effect; nearly all actives have a fitted effect of over 60% in size
#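 1 nM enzyme complex + cpd, 15 min RT; start with Ub-Rho 150nM final; kinetic fluorescence ex 480/em 540, 6 reads q60 s. Buffer 50mM HEPES pH 7.8, 0.5mM EDTA, 0.1 mg/ml BSA, 1mM TCEP, 0.01% Tween-20.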
# Coupling enz = coupling enzyme interference in Giardia aldolase counter-screen. coupling enzyme system counterscreen, AmpLite Red fluorescence. activity change, negative = inhibition, % at 58.2 µM, hits read low. 290,000 compounds, 0.67% hits. AID 2472; in the data active means activity change below about -30%
#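 Coupling enzymes only (glyceraldehyde-3-phosphate) + compound, at 57.5 uM final, 10 min RT; add substrate/coupling/AmpLite Red mix, 20 min RT; fluorescence ex 525/em 598 nm. Actives flag coupling-system interference.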
# Tau fibril FP = inhibitors of human tau fibril formation; P10636; K18 P301L tau heparin fibrillization, Alexa594 FP, 6 h; Potency, µM (series often up to 57.7 µM), for the others: at the top dose activity, negative = inhibition, actives largely listed as inhibitors; 280,000 compounds, 0.39% hits; AID 1468; further: potency means the concentration at half of the fitted maximal effect; nearly all actives have a fitted effect of over 55% in size
# Target sequence (P10636 561-689 P618L limits assumed): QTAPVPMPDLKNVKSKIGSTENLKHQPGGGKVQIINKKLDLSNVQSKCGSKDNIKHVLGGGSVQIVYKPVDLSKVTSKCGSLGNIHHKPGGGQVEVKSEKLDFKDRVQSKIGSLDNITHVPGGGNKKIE
#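 FP of Alexa 594-tau after heparin (20 uM) induction. Substrate: human K18 P301L, 15 uM unlabeled, 0.24 uM labeled. Buffer 100 mM sodium acetate pH 7. 6 hr, 37 C.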
# Tau fluor counter = counter-screen for tau fibril formation inhibitors; tau K18 P301L Alexa594 fluorescence, heparin fibrillization; AID 1463; 280,000 compounds, 0.93% hits; Potency, µM (highest dose often 57.7 µM), inactives show top-dose activity change, negative = decrease; further: potency means the concentration at half of the fitted maximal effect; nearly all actives have a fitted effect of over 55% in size
#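 Human K18 P301L tau (15 uM unlabeled plus 0.24 uM Alexa 594-labeled, final) in 100 mM sodium acetate pH 7 was mixed with compound and 20 uM heparin and incubated 6 hr at 37 C.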
# Tau ThT inhib = blocks human tau fibril formation measured by thioflavin T; P10636; recombinant tau K18 P301L, heparin-induced fibrillization, ThT fluorescence; Potency, µM (titrated, usually from 57.4 µM), for inactives: top-dose activity, negative = inhibition, usual class: inhibitors; 270,000 compounds, 2.1% hits; further: potency means the concentration at half of the fitted maximal effect; nearly all actives have a fitted effect of over 55% in size
#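 Using a mix of unlabeled (15 uM) and Alexa 594-labeled (0.24 uM) tau K18 P301L, heparin-triggered fibrillization over 6 hr at 37 C was scored by ThT fluorescence.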
# Numbers without * were called inactive; u = inconclusive; x = no result given; ! = repeats disagree; [ ] = dose if it differs, or a comment. Sampled rows, rich in hits. Any-hit rate of the full collection: about 2.3%. Unless noted, the call rests on the fitted dose curve; in most records, active means well fitted curve in the direction sought with a large enough effect; inconclusive means small, poorly fitted or top-dose-only effect, or another doubt; inactive means no such curve, though single readings can be large; an effect the other way counts as inactive or inconclusive. On the % scale 0 is the no-effect control and ±100 the full control effect.
SMILES,USP1-UAF1 inh,Coupling enz,Tau fibril FP,Tau fluor counter,Tau ThT inhib
CC1(C)C[C@H]2C=C(C=O)[C@]3(C=O)C[C@]3(C)[C@H]2C1,7%,0,u,-26%,14µM*
COC(=O)C1CN(C#N)N(c2ccc(Cl)cc2)C12c1ccccc1-c1ccccc12 (centres undefined),-26%,-4,u,-27%,10µM*
O=[N+]([O-])O[C@H]1CO[C@H]2[C@@H]1OC[C@H]2O,x,1,7%,u,-5%
CC1Oc2cc3c(-c4c(O)cc(O)c5c(O)c6c(cc45)OC(C)C(C)C6=O)c(O)cc(O)c3c(O)c2C(=O)C1C (centres undefined),13µM*,-18,u,13µM*[quencher],13µM*
COc1ccccc1N1CCN(Cc2ccccc2)CC1,-17%,2,x,x,x
Cc1cc(N2CCCCC2)nc2ccc(NC(=O)/C=C/c3ccc(OC(C)C)cc3)cc12,-5%,x,5%,8.9µM*[quencher],2.8µM*
O=C(O)c1ccc[nH]c1=S,-9%,-24,u,-17%,u
Nc1cncc(C(=O)O)c1,-6%,-31*!,1%,6%,1%
COc1ccc2nc(NC(=O)c3nc(S(=O)(=O)Cc4cccc(C)c4)ncc3Cl)sc2c1,u,x,-10%,u,14µM*
CN1C(=O)C(=Cc2ccc(N3CCOCC3)o2)C(=O)N(C)C1=S,u,-2,1%,0%,u
C[C@@H]1C[C@@H]2[C@H]([C@H]3C=C(COC(=O)c4ccccc4)[C@@H](O)[C@]4(O)[C@@H](O)C(OC(=O)c5ccccc5)=C[C@@]14C3=O)C2(C)C,x,1,x,x,x
CCCCCCCCCOc1ccc2[nH]cc(CCN)c2c1,x,-1,u,7.9µM*[quencher],u
COc1cccc(CN2CCc3nc(N4CCN(c5ncccn5)CC4)ncc3C2)c1,-8%,x,-3%,-4%,u
Cc1ccc(-c2cc(-c3ccc(C)cc3)[n+](-c3ccc(C(=O)O)cc3)c(-c3ccc(C)cc3)c2)cc1,6%,x,x,x,x
CC(C)CN(CC(C)C)c1ccc(C=C2C(=O)NC(=S)NC2=O)cc1[N+](=O)[O-],u,-19,u,u,25µM*
CC[C@@H]1CN2CCc3cc(OC)c(OC)cc3[C@@H]2C[C@@H]1C[C@H]1NCCc2cc(OC)c(OC)cc21,x,-1,-2%,-1%,0%
COC(=O)[C@@H]1[C@@H](O)[C@@]2(O)c3c(OC)cc(OC)cc3O[C@@]2(c2ccc(OC)cc2)[C@H]1c1ccccc1,x,1,-5%[11.6 µM],-10%[11.6 µM],-9%[11.5 µM]
Nc1ccc(C2(c3ccc(N)cc3)c3ccccc3-c3ccccc32)cc1,-22%,10,u,14µM*[quencher],u
CN1CCc2cc(O)cc3c2C1Cc1ccc(O)c(O)c1-3 (centres undefined),x,x,40µM*,18µM*[quencher],16µM*
CN(C)/C=C1/C(=O)NC(=O)N(CCNc2ncc(C(F)(F)F)cc2Cl)C1=O,u,10,u,-9%,16µM*
NC(=O)CSP(=O)(c1ccccc1)c1ccccc1,2%,0,u,-15%,28µM*
CN1CC[C@@]2(C)c3cc(O)ccc3N(C)[C@@H]12,28µM*,-78*,20µM*,u,14µM*
COC(=O)CC1=C(C(=O)OC)C2(C(=O)Nc3c(C)cccc32)C(C#N)=C(N)O1 (centres undefined),-21%,-38*,2%,-9%,-9%
NC(=O)c1ccc(N=Nc2c(O)[nH]c(=O)[nH]c2=O)cc1,x,0,2%,1%,9%
CCc1ccccc1N1C(=O)N(Cc2ccccc2C)c2ccccc2S1(=O)=O,-19%,x,u,-18%,-1%
COc1ccc(OC)c(N2C(=O)/C(=C/c3ccco3)C(=O)NC2=S)c1,16µM*,0,x,x,x
CCN1C(=O)C(=Cc2ccc(N3CCOCC3)o2)C(=O)N(CC)C1=S,-24%,2,-10%,-28%,18µM*
COc1ccc(CCNc2nc3c(c(=O)n(C)c(=O)n3C)n2Cc2ccc(F)cc2)cc1OC,-21%,x,15%,u,-11%
CC(C)CCNC(=O)c1c(N)n(Cc2ccc3c(c2)OCO3)c2nc3ccccc3nc12,u,-33*,u,u,u
C[C@H]1COC2=C1C(=O)C(=O)c1c2ccc2c1CCCC2(C)C,32µM*,-23,u,-28%,13µM*
